Measurements from PubChem BioAssay (NCI).
Several values for one entry are separate records, joined by “and”; a condition that tells them apart may be missing. Identical values can stand only once. Compounds without any hit were thinned out: in the full panel of roughly 83,000, 20% have a hit.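 For each line, cells grew in 96-well plates with the test compound present at a single concentration for 48 hours.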 Activity calls are given as the source filed them. How the source made its calls: active means growth percent below 10; inactive means the rest.

How the values were obtained:
Test in all cases: NCI-60 one-dose screen, 48 h (100 = growth as untreated, 0 = no growth, -100 = all killed)
Conditions in all cases: 10 µM unless noted
RPMI-8226 leukemia = tested on: RPMI-8226 leukemia
OVCAR-8 ovarian = tested on: OVCAR-8 ovarian
OVCAR-5 ovarian = tested on: OVCAR-5 ovarian
OVCAR-4 ovarian = tested on: OVCAR-4 ovarian
SK-OV-3 ovarian = tested on: SK-OV-3 ovarian
IGROV1 ovarian = tested on: IGROV1 ovarian
OVCAR-3 ovarian = tested on: OVCAR-3 ovarian
NCI/ADR-RES ovarian = tested on: NCI/ADR-RES ovarian
MDA-MB-435 melanoma = tested on: MDA-MB-435 melanoma
SW-620 colon = tested on: SW-620 colon
MCF7 breast = tested on: MCF7 breast
HCT-116 colon = tested on: HCT-116 colon
HCC-2998 colon = tested on: HCC-2998 colon
KM12 colon = tested on: KM12 colon
T-47D breast = tested on: T-47D breast
BT-549 breast = tested on: BT-549 breast
HS 578T breast = tested on: HS 578T breast

| SMILES | growth (RPMI-8226 leukemia) | growth (OVCAR-8 ovarian) | growth (OVCAR-5 ovarian) | growth (OVCAR-4 ovarian) | growth (SK-OV-3 ovarian) | growth (IGROV1 ovarian) | growth (OVCAR-3 ovarian) | growth (NCI/ADR-RES ovarian) | growth (MDA-MB-435 melanoma) | growth (SW-620 colon) | growth (MCF7 breast) | growth (HCT-116 colon) | growth (HCC-2998 colon) | growth (KM12 colon) | growth (T-47D breast) | growth (BT-549 breast) | growth (HS 578T breast) |
| --- | --- | --- | --- | --- | --- | --- | --- | --- | --- | --- | --- | --- | --- | --- | --- | --- | --- |
| COc1ccc(C(=O)CC(c2ccccc2)C(C#N)c2ccccc2)cc1 (stereo unspecified) | 72.6% (inactive) | 86% (inactive) | 110% (inactive) | 88.8% (inactive) | 102% (inactive) | 102% (inactive) | 82.4% (inactive) | 84.2% (inactive) | 78.9% (inactive) | 91.1% (inactive) | 93.4% (inactive) | 91.2% (inactive) | 99.1% (inactive) | 79.9% (inactive) | – | – | – |
| Cc1cc(-c2cc(C)c(O)c(C)c2)cc(C)c1O | 79.4% (inactive) | 95% (inactive) | 95.6% (inactive) | – | – | 100% (inactive) | 97.2% (inactive) | 76% (inactive) | 8.38% (active) | 77.4% (inactive) | 91.6% (inactive) | 83.7% (inactive) | 92.3% (inactive) | 72.6% (inactive) | 93.7% (inactive) | 65.7% (inactive) | – |
| Nc1cc(N)c(N)cc1N | 89.7% (inactive) | 63.3% (inactive) | -9.01% (active) | 25.3% (inactive) | 98.4% (inactive) | 47.6% (inactive) | -55.1% (active) | 59.6% (inactive) | -73.8% (active) | 7.1% (active) | -49.2% (active) | 0.84% (active) | 101% (inactive) | – | 81.7% (inactive) | 85.4% (inactive) | – |
| ClCCOCCOc1ccc(C2CCCCC2)cc1 | 110% (inactive) | 97.1% (inactive) | 95.4% (inactive) | 97.7% (inactive) | 102% (inactive) | 117% (inactive) | 103% (inactive) | 115% (inactive) | 99.5% (inactive) | 110% (inactive) | 102% (inactive) | 99.5% (inactive) | 106% (inactive) | – | 96.7% (inactive) | 95% (inactive) | – |
| CN1CNC(=O)NC1 | 113% (inactive) and 104% (inactive) | 106% (inactive) and 98.6% (inactive) | 112% (inactive) and 111% (inactive) | 119% (inactive) and 112% (inactive) | 112% (inactive) and 105% (inactive) | 137% (inactive) and 97.8% (inactive) | 112% (inactive) and 107% (inactive) | 109% (inactive) and 103% (inactive) | 106% (inactive) and 115% (inactive) | 105% (inactive) and 104% (inactive) | 109% (inactive) and 96.4% (inactive) | 105% (inactive) | 113% (inactive) and 102% (inactive) | 117% (inactive) and 105% (inactive) | 112% (inactive) and 100% (inactive) | 97.8% (inactive) and 112% (inactive) | 109% (inactive) and 96.5% (inactive) |
| CCCCCCCCCCCCCCCCC(C(=O)O)C(O)(CC(=O)O)C(=O)O (stereo unspecified) | 104% (inactive) and -25.5% (active) | 111% (inactive) | 109% (inactive) and -56.6% (active) | 108% (inactive) and 21.3% (inactive) | 98.3% (inactive) and 36.1% (inactive) | 109% (inactive) and -21.4% (active) | 111% (inactive) and -3.72% (active) | 111% (inactive) and 89.7% (inactive) | 102% (inactive) and -33.7% (active) | 101% (inactive) and -23.5% (active) | 95.7% (inactive) and -2.93% (active) | 105% (inactive) and -35.5% (active) | 96.9% (inactive) | – | 98.2% (inactive) and 4.81% (active) | 103% (inactive) and -46.4% (active) | – |
| O=C1CSC2=NCCN12 | 101% (inactive) and 90.7% (inactive) | 96.4% (inactive) and 107% (inactive) | 116% (inactive) and 96.7% (inactive) | 93.9% (inactive) and 94.2% (inactive) | 105% (inactive) and 124% (inactive) | 106% (inactive) and 101% (inactive) | 102% (inactive) and 122% (inactive) | 94.9% (inactive) and 102% (inactive) | 71.5% (inactive) and 70.6% (inactive) | 92% (inactive) and 93.4% (inactive) | 92.7% (inactive) and 81.6% (inactive) | 82.7% (inactive) and 63.8% (inactive) | 96.9% (inactive) and 107% (inactive) | – | 111% (inactive) | 131% (inactive) | 88.1% (inactive) and 92.9% (inactive) |
| CC(=O)OCC1OC(OC(C)=O)C(OC(C)=O)C(OC(C)=O)C1OC(C)=O (stereo unspecified) | 100% (inactive) and 103% (inactive) | 97.5% (inactive) and 99.7% (inactive) | 101% (inactive) and 112% (inactive) | 97% (inactive) and 104% (inactive) | 102% (inactive) and 106% (inactive) | 108% (inactive) and 105% (inactive) | 110% (inactive) and 107% (inactive) | 100% (inactive) and 107% (inactive) | 105% (inactive) and 107% (inactive) | 102% (inactive) and 105% (inactive) | 99.8% (inactive) and 91.9% (inactive) | 103% (inactive) | 111% (inactive) and 101% (inactive) | 109% (inactive) and 100% (inactive) | 97.7% (inactive) and 101% (inactive) | 96.3% (inactive) and 103% (inactive) | 132% (inactive) and 101% (inactive) |
| N#CC(C#N)N=Nc1cc(Cl)ccc1Cl | 95.2% (inactive) | 90% (inactive) | 97.4% (inactive) | 98.9% (inactive) | 99.2% (inactive) | – | 106% (inactive) | 112% (inactive) | – | 104% (inactive) | 93.7% (inactive) | 97.2% (inactive) | 104% (inactive) | – | 96.7% (inactive) | 101% (inactive) | – |
